Records with an inconclusive call do not appear. Active and inactive are the calls of the source. Calls come from the whole dose curve; as a rule, active = well fitted curve in the direction sought with a large enough effect; inconclusive = small, poorly fitted or top-dose-only effect, or another doubt; inactive = no such curve, though single readings can be large; an effect the other way counts as inactive or inconclusive.

Experiment [1] in a line: qHTS of pediatric cancer cell lines to identify multiple opportunities for drug repurposing: Primary screen for SJ-GBM2 cells (AID 1347091). Note: potency is the fitted concentration of half-maximal effect. An outline of the steps: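 Viability measured as metabolically active cells via CellTiter-Glo luminescence following 48 hours of compound exposure, 11-point dilutions in confirmatory testing. 500-1,000 cells/well plated 5 hours before dosing; controls were DMSO and 2.3 µM bortezomib.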

Experiment [2] in a line: qHTS of pediatric cancer cell lines to identify multiple opportunities for drug repurposing: Primary screen for A673 cells (AID 1347092). Note: nearly all actives have a fitted effect of over 45% in size. Note: potency is the fitted concentration of half-maximal effect. An outline of the steps: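 Cell viability of A673 measured by CellTiter-Glo ATP luminescence after 48 hours compound exposure. Dilution series spanned 0.78 nM to 46 µM (MIPE, 11-point) or 0.59 nM to 46 µM (NPC, 8-point); bortezomib 2.3 uM positive control.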
(In qHTS, concentration-response curves come from the screen itself.)

Experiment [3] can be described thus: qHTS of pediatric cancer cell lines to identify multiple opportunities for drug repurposing: Primary screen for SK-N-MC cells (AID 1347093). Note: potency is the fitted concentration of half-maximal effect. An outline of the steps:
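Metabolically active cells were quantified by ATP-dependent luminescence (CellTiter-Glo, 15 min at room temperature) following 48 h treatment. Cells had been plated at 500-1,000 per well and settled for 5 h beforehand.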

Experiment [4] can be described thus: qHTS of pediatric cancer cell lines to identify multiple opportunities for drug repurposing: Primary screen for BT-37 cells (AID 1347094). Note: potency is the fitted concentration of half-maximal effect. An outline of the steps: (§1)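 Viability was measured as metabolically active cells after 48 hours of treatment, read by CellTiter-Glo luminescence. Compounds were tested at multiple final concentrations, giving concentration-response curves.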

A short description of experiment [5]: qHTS of pediatric cancer cell lines to identify multiple opportunities for drug repurposing: Primary screen for NB-EBc1 cells (AID 1347095). Note: potency is the fitted concentration of half-maximal effect. The procedure, abridged: as §1
Experiment [6] in a line: qHTS of pediatric cancer cell lines to identify multiple opportunities for drug repurposing: Primary screen for U-2 OS cells (AID 1347096). Note: nearly all actives have a fitted effect of over 50% in size. Note: potency is the fitted concentration of half-maximal effect. The procedure, abridged:
(§2)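 Viability after 48 h compound treatment at 37C, 500-1,000 cells/well, read as ATP luminescence with CellTiter-Glo. Primary screens used 11-point (MIPE, 0.78 nM-46 µM) or 8-point (NPC, 0.59 nM-46 µM) final concentrations; follow-up screens used 11-point dilutions.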

Experiment [7] is described as follows: qHTS of pediatric cancer cell lines to identify multiple opportunities for drug repurposing: Primary screen for NB1643 cells (AID 1347099). Note: nearly all actives have a fitted effect of over 50% in size. Note: potency is the fitted concentration of half-maximal effect. An outline of the steps:
as §1

Experiment [8] can be described thus: qHTS of pediatric cancer cell lines to identify multiple opportunities for drug repurposing: Primary screen for LAN-5 cells (AID 1347100). Note: potency is the fitted concentration of half-maximal effect. An outline of the steps:
as §2

Experiment [9] can be described thus: qHTS of pediatric cancer cell lines to identify multiple opportunities for drug repurposing: Primary screen for BT-12 cells (AID 1347101). Note: nearly all actives have a fitted effect of over 25% in size. Note: potency is the fitted concentration of half-maximal effect. The procedure, abridged: (§3)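 Cells (500-1,000/well) rested 5 h, then received compounds for 48 h; metabolically active cells were measured by CellTiter-Glo luminescence. Final concentrations spanned up to 46 µM (MIPE, 11-point) or 0.59 nM-46 µM (NPC, 8-point) in primary screens, 11-point in follow-ups.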

Experiment [10] can be described thus: qHTS of pediatric cancer cell lines to identify multiple opportunities for drug repurposing: Primary screen for Rh18 cells (AID 1347102). Note: nearly all actives have a fitted effect of over 65% in size. Note: potency is the fitted concentration of half-maximal effect. The procedure, abridged: as §2
Experiment [11] can be described thus: qHTS of pediatric cancer cell lines to identify multiple opportunities for drug repurposing: Primary screen for RD cells (AID 1347104). Note: nearly all actives have a fitted effect of over 55% in size. Note: potency is the fitted concentration of half-maximal effect. An outline of the steps: as §1
The nature of experiment [12]: qHTS of pediatric cancer cell lines to identify multiple opportunities for drug repurposing: Primary screen for control Hh wild type fibroblast cells (AID 1347106).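 Note: series mostly up to about 46 µM; a drop in luminescence marks cytotoxicity and a rise apparent proliferation; nearly all actives have a fitted effect of over 55% in size.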 The procedure, abridged:
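Cells (500-1,000/well) in growth media were settled 5 h at 37 degrees C, then given compounds for 48 h. Viability was read as CellTiter-Glo luminescence. Primary runs used MIPE at 11 points (0.78 nM-46 µM) and NPC at 8 points (0.59 nM-46 µM); follow-ups used 11 points.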

A short description of experiment [13]: qHTS of pediatric cancer cell lines to identify multiple opportunities for drug repurposing: Primary screen for Rh30 cells (AID 1347107). Note: nearly all actives have a fitted effect of over 75% in size. Note: potency is the fitted concentration of half-maximal effect. The procedure, abridged: as §2
Experiment [14] can be described thus: qHTS of pediatric cancer cell lines to identify multiple opportunities for drug repurposing: Primary screen for Rh41 cells (AID 1347108). Note: nearly all actives have a fitted effect of over 70% in size. Note: potency is the fitted concentration of half-maximal effect. The procedure, abridged: as §1
Experiment [15] can be described thus: qHTS of pediatric cancer cell lines to identify multiple opportunities for drug repurposing: Confirmatory screen for NB1643 cells (AID 1347109). Note: nearly all actives have a fitted effect of over 45% in size. Note: potency is the fitted concentration of half-maximal effect. The procedure, abridged: as §2
Experiment [16] is described as follows: qHTS of pediatric cancer cell lines to identify multiple opportunities for drug repurposing: Confirmatory screen for A673 cells (AID 1347110).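 Note: cells exposed to compound for 48 h before the viability read; nearly all actives have a fitted effect of over 65% in size.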 Note: potency is the fitted concentration of half-maximal effect. The procedure, abridged: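 Viability was read as ATP luminescence (CellTiter-Glo) after 48 h of compound exposure at 37 C in A673 cells seeded at 500-1,000/well. Titrations reached 46 uM final, with 11 points in the confirmatory screen. Concentration-response curves were fitted directly.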

Experiment [17] can be described thus: qHTS of pediatric cancer cell lines to identify multiple opportunities for drug repurposing: Primary screen for Saos-2 cells (AID 1347097). Note: nearly all actives have a fitted effect of over 40% in size. Note: potency is the fitted concentration of half-maximal effect. An outline of the steps: as §1
Experiment [18] in a line: qHTS of pediatric cancer cell lines to identify multiple opportunities for drug repurposing: Primary screen for SK-N-SH cells (AID 1347098). Note: nearly all actives have a fitted effect of over 65% in size. Note: potency is the fitted concentration of half-maximal effect. An outline of the steps:
as §3

The nature of experiment [19]: qHTS of pediatric cancer cell lines to identify multiple opportunities for drug repurposing: Primary screen for OHS-50 cells (AID 1347103). Note: nearly all actives have a fitted effect of over 40% in size. Note: potency is the fitted concentration of half-maximal effect. The procedure, abridged: as §3
A short description of experiment [20]: qHTS of pediatric cancer cell lines to identify multiple opportunities for drug repurposing: Primary screen for MG 63 (6-TG R) cells (AID 1347105). Note: nearly all actives have a fitted effect of over 50% in size. Note: potency is the fitted concentration of half-maximal effect. The procedure, abridged:
as §1

As to `CC(C)(C)C(O)C(Oc1ccc(Cl)cc1)n1cncn1` (centres undefined), the Potency result in experiment [1], in experiment [2], in [4], in experiment [5], in experiment [6] and in experiment [7] was “inactive” throughout. Moreover, the Potency entry in experiment [8], in experiment [9], in experiment [10], in experiment [11], in experiment [12] and in experiment [13] was “inactive” each time. For the same compound, the Potency result in experiment [14], in experiment [15] and in experiment [16] was “inactive” in each case. Moreover, the Potency in [3] is 0.001 µM (active).

`O=C(O)COc1ccccc1`: the Potency entry in experiment [1], in experiment [2], in [3], in experiment [5], in experiment [6] and in experiment [17] was “inactive” each time. The Potency entry in experiment [18], in [8], in experiment [9], in experiment [10], in experiment [19] and in experiment [11] was “inactive” throughout. Besides, the Potency result in [20], in [12], in [13] and in experiment [14] was “inactive” each time.

Take `C[C@@H]1CC[C@@]2(OC1)O[C@H]1C[C@H]3[C@@H]4CC=C5C[C@@H](O[C@@H]6O[C@H](CO)[C@@H](O[C@@H]7O[C@@H](C)[C@H](O)[C@@H](O)[C@@H]7O)[C@H](O)[C@@H]6O[C@@H]6O[C@@H](C)[C@H](O)[C@@H](O)[C@@H]6O)CC[C@]5(C)[C@@H]4CC[C@]3(C)[C@@H]1[C@H]2C`: the Potency in [1] is 5.26 µM (active); in experiment [2], 3.72 µM (active); in experiment [3], 1.32 µM (active); in experiment [4], 6.85 µM (active); in experiment [5] it was 4.69 µM (active); in [6], 9.35 µM (active). The Potency in experiment [17] was 5.9 µM (active); in [18], 12.1 µM (active); in experiment [8], 3.72 µM (active); in experiment [9], 6.85 µM (active); in [10], 4.18 µM (active); in experiment [19], 4.32 µM (active). Besides, the Potency in experiment [11] was 5.9 µM (active); in [20], 2.96 µM (active); in experiment [13] it was 11.8 µM (active); in experiment [14], 14.8 µM (active); in [15], 4.14 µM (active); in experiment [16], 6.57 µM (active). In [12], the Potency entry is “inactive”.

Consider `NC1CC1c1ccccc1` (centres undefined), for which the Potency entry in experiment [1], in experiment [2], in experiment [3], in experiment [5], in [6] and in [17] was “inactive” in each case. Moreover, the Potency entry in [18], in [7], in [8], in experiment [9], in [10] and in experiment [19] was “inactive” each time. Further, the Potency result in experiment [11], in experiment [20], in experiment [12], in experiment [13] and in [14] was “inactive” each time.

Turning to `CO[C@H]1CCC(O[C@H]2C[C@H]([C@]3(C)CC[C@]4(C[C@H](O)[C@@H](C)[C@@H]([C@@H](C)C=C(C)C(=O)[C@H](C)C[C@H](C)C(=O)O)O4)O3)O[C@]3(O[C@@H]([C@H]4O[C@@](O)(CO)[C@H](C)C[C@H]4C)C[C@H]3C)[C@H]2C)O[C@H]1C` (some centres undefined), the Potency is 2.09 µM (active) in [1]; 1.48 µM (active) in experiment [2]; 0.187 µM (active) in experiment [3]; 0.344 µM (active) in [4]; 0.209 µM (active) in [5]; 2.64 µM (active) in experiment [17]. For the same compound, the Potency in experiment [18] was 30.4 µM (active); in experiment [7], 1.05 µM (active); in [8], 0.372 µM (active); in experiment [9], 0.273 µM (active); in experiment [10] it was 2.96 µM (active); in experiment [19], 0.217 µM (active). The Potency is 1.87 µM (active) in experiment [11]; 7.43 µM (active) in [20]; 3.72 µM (active) in experiment [13]; 1.87 µM (active) in [14]; 2.93 µM (active) in [15]; 1.85 µM (active) in experiment [16].

As to `C[C@H]([C@H](O)CCC(C)(C)O)[C@H]1CC[C@@]2(O)C3=CC(=O)[C@@H]4C[C@@H](O)[C@@H](O)C[C@]4(C)[C@@H]3CC[C@]12C`, the Potency entry in [1], in [2], in experiment [3], in [4], in experiment [5] and in experiment [6] was “inactive” throughout. The Potency result in [17], in [18], in experiment [7], in experiment [8], in [9] and in [10] was “inactive” each time. In addition, the Potency result in [19], in [11], in experiment [20], in [12], in experiment [13] and in experiment [14] was “inactive” in each case.

The values are drawn from PubChem BioAssay (NCATS).
